# Data from PubChem BioAssay (EPA / NIEHS).
# Inconclusive results are not listed. Calls of active or inactive are those of the source. How the source made its calls: active means hit-call score of the fitted dose curve at least 0.9, where 1 is the maximum; inconclusive means response in the unintended direction; inactive means score below 0.9.
# Columns and labels:
# [1] = biological target: human Acetylcholinesterase (AChE), ACHE (gene 43) (UniProt P22303); assay: NVS_ENZ_hAChE: NovaScreen (NVS) Enzymatic Assay for human Acetylcholinesterase (AChE) (AID 2283129)
# Method in brief: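 Actives from a duplicate single-point screen (25 uM) were followed up in concentration series. Enzyme activity read by absorbance (colorimetric) 0.33 hour after dosing, cell-free, normalized to DMSO, with loss of signal scored.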
# [2] = biological target: rat Acetylcholinesterase (AChE), Ache (gene 83817) (UniProt P37136); assay: NVS_ENZ_rAChE: NovaScreen (NVS) Enzymatic Assay for rat Acetylcholinesterase (AChE) (AID 2283233)
# Method in brief: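 Compounds first screened at 25 uM in duplicate, then those passing threshold tested in concentration series up to 50 uM, against AChE from rat brain membranes. Enzyme activity read by absorbance at 0.33 h; inhibition scored versus DMSO.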
# [3] = biological target: human Neonicotinoid receptor (NNR), CHRNA2 (gene 1135) (UniProt Q15822); assay: NVS_LGIC_hNNR_NBungSens: NovaScreen (NVS) Ligand-Gated Ion Channel Assay for human Neonicotinoid receptor (NNR) (AID 2283313)
# Method in brief: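 Compounds first screened in duplicate at 25 uM, then actives re-tested in single-replicate dose series up to 50 uM. Binding measured as displacement of specific radioligand from neuroblastoma membrane receptors after 2 h, scintillation read on filters.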
# [4] = biological target: Protein deacetylase HDAC6 (Homo sapiens) (UniProt Q9UBN7); assay: NVS_ENZ_hHDAC6: NovaScreen (NVS) Enzymatic Assay for human Histone Deacetylase 6 (HDAC6) (AID 2283164)
# Method in brief: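 Concentration-response runs up to 50 uM followed a duplicate 25 uM single-point screen. Deacetylase activity of recombinant human HDAC6 read by fluorescence after 1 h, with mobility-shift separation of substrate and product; DMSO as baseline.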
# [5] = biological target: human Raf-1 Proto-Oncogene, serine/threonine Kinase (RAF1), RAF1 (gene 5894) (UniProt P04049); assay: NVS_ENZ_hRAF1: NovaScreen (NVS) Enzymatic Assay for human Raf-1 Proto-Oncogene, serine/threonine Kinase (RAF1) (AID 2283216)
# Method in brief: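 Single-point screening at 25 uM (duplicate), followed by singleton concentration-response to 50 uM maximum for chemicals exceeding threshold. Enzyme activity from fluorescent substrate-product mobility-shift separation after 1 h, relative to DMSO.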
# [6] = biological target: human p21 Activated Kinase 4 (PAK4), PAK4 (gene 10298) (UniProt O96013); assay: NVS_ENZ_hPAK4: NovaScreen (NVS) Enzymatic Assay for human p21 Activated Kinase 4 (PAK4) (AID 2283189)
# Method in brief: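 Extracted PAK4 enzyme activity read by fluorescence with mobility-shift separation 1 h after chemical addition. Duplicate single-concentration screen at 25 uM, DMSO as negative control.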
# [7] = biological target: rat Monoamine Oxidase, MAO-B, Peripheral (MAOBP), Maob (gene 25750) (UniProt P19643); assay: NVS_ENZ_rMAOBP: NovaScreen (NVS) Enzymatic Assay for rat Monoamine Oxidase, MAO-B, Peripheral (MAOBP) (AID 2283242)
# [8] = biological target: human Caspase 10 (CASP10), CASP10 (gene 843) (UniProt Q92851); assay: NVS_ENZ_hCASP10: NovaScreen (NVS) Enzymatic Assay for human Caspase 10 (CASP10) (AID 2283133)
# Method in brief: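 Fluorescence-intensity enzyme read-out of E. coli-expressed CASP10 activity, 1 h after compound. Single-point duplicates at 25 uM preceded concentration-response testing (top 50 uM) of hits; inhibition expressed as signal loss versus DMSO.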
# [9] = biological target: human Epidermal Growth Factor Receptor (EGFR), EGFR (gene 1956) (UniProt P00533); assay: NVS_ENZ_hEGFR: NovaScreen (NVS) Enzymatic Assay for human Epidermal Growth Factor Receptor (EGFR) (AID 2283151)
# Method in brief: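 Cell-free kinase assay, fluorescence plus electrophoretic mobility shift separating substrate and product, read 1 hour after dosing; loss of signal vs DMSO. Duplicate screen at 25 uM, then concentration-response to 50 uM.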
# [10] = biological target: PPP2CA (gene 5515) (UniProt P67775); assay: NVS_ENZ_hPPP2CA: NovaScreen (NVS) Enzymatic Assay for human Protein Phosphatase 2 Aatalytic subunit Alpha (PPP2CA) (AID 2283199)
# Method in brief: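 Cell-free phosphatase activity: fluorescent substrate turnover by recombinant human enzyme, resolved by mobility shift at 1.33 h. Compounds passing the 25 uM duplicate primary screen were rerun in singleton series with a 50 uM top concentration.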
# [11] = biological target: rat Monoamine Oxidase, MAO-B, Central (MAOBC), Maob (gene 25750) (UniProt P19643); assay: NVS_ENZ_rMAOBC: NovaScreen (NVS) Enzymatic Assay for rat Monoamine Oxidase, MAO-B, Central (MAOBC) (AID 2283238)
# Method in brief: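 Actives from a duplicate 25 uM screen went on to singleton concentration-response with a 50 uM maximum. Enzyme source was rat brain tissue MAO-B, assayed cell-free. Radiolabelled product was counted by scintillation 1.17 h post-dose, with signal loss relative to DMSO.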
# [12] = biological target: bovine Gamma-Aminobutyric Acid Type A Receptor BDZ, alpha 1 site (GABARa1), GABRA1 (gene 780973) (UniProt P08219); assay: NVS_LGIC_bGABARa1: NovaScreen (NVS) Ligand-Gated Ion Channel Assay for bovine Gamma-Aminobutyric Acid Type A Receptor BDZ, alpha 1 site (GABARa1) (AID 2283321)
# Method in brief: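 Bovine cortex membrane preparation, benzodiazepine site on GABA-A alpha1; specific radioligand displacement read after 0.75 h by filtration and scintillation. Screen at 25 uM, then singleton titrations up to 50 uM; DMSO baseline.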
# [13] = system: rat Monoamine Oxidase, MAO-A, Central (MAOAC), gene 29253; assay: NVS_ENZ_rMAOAC: NovaScreen (NVS) Enzymatic Assay for rat Monoamine Oxidase, MAO-A, Central (MAOAC) (AID 2283243);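 further: potency refers to inhibition seen as signal drop below DMSO baseline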
# Method in brief: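 Single-concentration duplicate testing at 25 uM, then concentration-response for actives, in a lysate-based radiodetection MAO-A activity assay from rat brain. Enzyme activity measured 1.5 hours post-dosing; DMSO served as negative control and baseline.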
# [14] = biological target: human Matrix Metalloproteinase-1 (MMP1), MMP1 (gene 4312) (UniProt P03956); assay: NVS_ENZ_hMMP1: NovaScreen (NVS) Enzymatic Assay for human Matrix Metalloproteinase-1 (MMP1) (AID 2283181)
# Method in brief: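 Cell-free fluorescent substrate assay of human MMP1, read after 1 h. A single 25 uM duplicate screen was followed by concentration series to a maximum of 50 uM for actives meeting threshold; inhibition analysed against DMSO baseline.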
# [15] = biological target: human AMP-activated Protein Kinase, alpha 1 (AMPKa1), PRKAA1 (gene 5562) (UniProt Q13131); assay: NVS_ENZ_hAMPKa1: NovaScreen (NVS) Enzymatic Assay for human AMP-activated Protein Kinase, alpha 1 (AMPKa1) (AID 2283130)
# Method in brief: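 Compounds were screened in duplicate at 25 uM, and those reaching ~30% inhibition were titrated up to 50 uM. The enzyme was recombinant human AMPKα1, and kinase turnover was read by fluorescence/mobility shift 1 h post-dosing as loss of signal versus DMSO.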
# [16] = biological target: human Aurora Kinase A - serine/threonine-protein Kinase 6 (AurA), AURKA (gene 6790) (UniProt O14965); assay: NVS_ENZ_hAurA: NovaScreen (NVS) Enzymatic Assay for human Aurora Kinase A - serine/threonine-protein Kinase 6 (AurA) (AID 2283142)
# Method in brief: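 Recombinant human AurA activity read by fluorescence after mobility-shift separation of product from substrate; 1 hour incubation. Chemicals first run in duplicate at 25 uM, then concentration series to 50 uM if over threshold; fitted relative to DMSO.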
# [17] = biological target: human Phosphatase and Tensin Homolog (PTEN), PTEN (gene 5728) (UniProt P60484); assay: NVS_ENZ_hPTEN: NovaScreen (NVS) Enzymatic Assay for human Phosphatase and Tensin Homolog (PTEN) (AID 2283203)
# Method in brief: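 Loss of fluorescent product signal after mobility-shift separation reports PTEN activity, recombinant human enzyme, 1 h after compound addition. Single 25 uM duplicate screen, then concentration-response on actives; DMSO baseline.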
# [18] = biological target: human Protein Tyrosine Phosphatase Non-receptor Type 2 (PTPN2), PTPN2 (gene 5771) (UniProt P17706); assay: NVS_ENZ_hPTPN2: NovaScreen (NVS) Enzymatic Assay for human Protein Tyrosine Phosphatase Non-receptor Type 2 (PTPN2) (AID 2283207)
# Method in brief: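 Activity measured as fluorescence after mobility-shift separation of substrate and product, 1 h after compound. Duplicate single-point 25 uM primary testing, concentration series for actives; inhibition scored as signal loss relative to DMSO baseline.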
# [19] = biological target: human Tyrosine Protein Kinase Receptor Tie-2 (Tie2), TEK (gene 7010) (UniProt Q02763); assay: NVS_ENZ_hTie2: NovaScreen (NVS) Enzymatic Assay for human Tyrosine Protein Kinase Receptor Tie-2 (Tie2) (AID 2283225)
# Method in brief: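 Substrate and product were separated by mobility shift and detected by fluorescence after a 1-hour reaction with recombinant Tie2. Chemicals passing a 25 uM single-point screen were titrated to a maximum of 50 uM. Results were normalized to DMSO baseline.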
# [20] = biological target: human Caspase 2 (CASP2), CASP2 (gene 835) (UniProt P42575); assay: NVS_ENZ_hCASP2: NovaScreen (NVS) Enzymatic Assay for human Caspase 2 (CASP2) (AID 2283135)
# Method in brief: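 Single-point duplicate testing at 25 uM preceded concentration series topping at 50 uM. Activity of the recombinant E. coli-derived protease was followed by fluorescent substrate cleavage 1 h post-dosing, relative to DMSO.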
# Sequence of human Acetylcholinesterase (AChE), ACHE (gene 43) (P22303 whole entry, looked up): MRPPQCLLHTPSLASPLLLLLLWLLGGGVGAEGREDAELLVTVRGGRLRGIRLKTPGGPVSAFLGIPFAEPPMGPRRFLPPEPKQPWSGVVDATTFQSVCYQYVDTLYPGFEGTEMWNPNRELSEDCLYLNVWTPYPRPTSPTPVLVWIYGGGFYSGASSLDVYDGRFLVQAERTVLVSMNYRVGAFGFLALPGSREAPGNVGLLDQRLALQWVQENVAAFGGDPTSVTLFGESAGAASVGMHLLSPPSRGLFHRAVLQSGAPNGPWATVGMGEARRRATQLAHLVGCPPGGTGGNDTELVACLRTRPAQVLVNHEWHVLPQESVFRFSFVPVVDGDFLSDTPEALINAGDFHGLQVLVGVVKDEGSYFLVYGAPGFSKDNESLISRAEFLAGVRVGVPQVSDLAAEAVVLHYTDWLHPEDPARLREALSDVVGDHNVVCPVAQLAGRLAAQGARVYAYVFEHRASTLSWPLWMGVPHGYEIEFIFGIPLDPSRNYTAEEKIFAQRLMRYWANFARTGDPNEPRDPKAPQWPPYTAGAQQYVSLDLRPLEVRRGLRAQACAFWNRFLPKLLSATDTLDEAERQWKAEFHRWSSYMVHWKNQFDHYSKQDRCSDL
# Sequence of rat Monoamine Oxidase, MAO-B, Central (MAOBC), Maob (gene 25750) (P19643 whole entry, looked up): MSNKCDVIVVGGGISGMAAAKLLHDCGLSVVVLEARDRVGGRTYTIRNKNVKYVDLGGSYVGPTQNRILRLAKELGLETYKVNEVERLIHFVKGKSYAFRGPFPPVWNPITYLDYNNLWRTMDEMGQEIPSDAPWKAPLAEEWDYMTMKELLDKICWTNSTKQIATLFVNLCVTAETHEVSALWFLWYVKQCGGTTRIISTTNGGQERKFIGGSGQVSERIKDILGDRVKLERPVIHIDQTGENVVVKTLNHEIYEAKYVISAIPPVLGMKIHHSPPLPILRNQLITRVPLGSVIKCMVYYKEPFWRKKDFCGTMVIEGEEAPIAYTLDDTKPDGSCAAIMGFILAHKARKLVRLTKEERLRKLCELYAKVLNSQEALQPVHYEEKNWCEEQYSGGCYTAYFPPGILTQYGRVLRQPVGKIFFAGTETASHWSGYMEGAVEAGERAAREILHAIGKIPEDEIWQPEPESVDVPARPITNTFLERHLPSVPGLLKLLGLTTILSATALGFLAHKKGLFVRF
# Sequence of rat Monoamine Oxidase, MAO-B, Peripheral (MAOBP), Maob (gene 25750) (P19643 whole entry, looked up): as above
# Sequence of rat Acetylcholinesterase (AChE), Ache (gene 83817) (P37136 whole entry, looked up): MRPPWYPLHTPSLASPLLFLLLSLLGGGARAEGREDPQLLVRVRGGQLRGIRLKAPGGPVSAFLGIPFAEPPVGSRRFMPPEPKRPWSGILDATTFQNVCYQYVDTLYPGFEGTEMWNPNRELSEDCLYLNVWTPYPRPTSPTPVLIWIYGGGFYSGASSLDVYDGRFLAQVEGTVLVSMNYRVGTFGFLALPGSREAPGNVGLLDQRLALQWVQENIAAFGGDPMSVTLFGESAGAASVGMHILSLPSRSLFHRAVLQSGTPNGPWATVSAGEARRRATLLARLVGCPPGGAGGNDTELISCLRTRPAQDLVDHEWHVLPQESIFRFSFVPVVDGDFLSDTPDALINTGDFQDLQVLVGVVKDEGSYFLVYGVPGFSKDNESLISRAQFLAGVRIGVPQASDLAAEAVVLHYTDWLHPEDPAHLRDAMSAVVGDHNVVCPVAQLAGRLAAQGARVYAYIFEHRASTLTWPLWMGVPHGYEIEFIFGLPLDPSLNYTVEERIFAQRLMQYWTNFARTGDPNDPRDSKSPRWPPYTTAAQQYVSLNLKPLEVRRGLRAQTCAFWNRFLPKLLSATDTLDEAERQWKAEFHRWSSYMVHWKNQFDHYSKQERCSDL
# Sequence of human p21 Activated Kinase 4 (PAK4), PAK4 (gene 10298) (O96013 whole entry, looked up): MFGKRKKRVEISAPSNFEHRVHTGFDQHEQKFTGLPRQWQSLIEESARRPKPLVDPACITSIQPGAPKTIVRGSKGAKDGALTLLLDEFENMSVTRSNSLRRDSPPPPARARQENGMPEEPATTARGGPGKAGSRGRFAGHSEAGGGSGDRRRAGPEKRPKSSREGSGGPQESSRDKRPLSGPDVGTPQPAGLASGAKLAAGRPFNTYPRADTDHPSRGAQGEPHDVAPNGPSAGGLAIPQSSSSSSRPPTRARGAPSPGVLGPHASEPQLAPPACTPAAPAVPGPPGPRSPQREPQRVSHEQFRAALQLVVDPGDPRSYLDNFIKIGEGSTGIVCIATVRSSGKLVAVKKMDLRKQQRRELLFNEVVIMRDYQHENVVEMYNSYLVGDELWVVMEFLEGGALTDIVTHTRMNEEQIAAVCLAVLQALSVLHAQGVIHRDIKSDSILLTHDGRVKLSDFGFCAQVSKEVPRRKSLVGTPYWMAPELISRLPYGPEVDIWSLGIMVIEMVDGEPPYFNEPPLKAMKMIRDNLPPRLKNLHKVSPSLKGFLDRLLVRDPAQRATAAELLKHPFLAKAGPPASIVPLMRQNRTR
# Sequence of human Epidermal Growth Factor Receptor (EGFR), EGFR (gene 1956) (P00533 whole entry, looked up): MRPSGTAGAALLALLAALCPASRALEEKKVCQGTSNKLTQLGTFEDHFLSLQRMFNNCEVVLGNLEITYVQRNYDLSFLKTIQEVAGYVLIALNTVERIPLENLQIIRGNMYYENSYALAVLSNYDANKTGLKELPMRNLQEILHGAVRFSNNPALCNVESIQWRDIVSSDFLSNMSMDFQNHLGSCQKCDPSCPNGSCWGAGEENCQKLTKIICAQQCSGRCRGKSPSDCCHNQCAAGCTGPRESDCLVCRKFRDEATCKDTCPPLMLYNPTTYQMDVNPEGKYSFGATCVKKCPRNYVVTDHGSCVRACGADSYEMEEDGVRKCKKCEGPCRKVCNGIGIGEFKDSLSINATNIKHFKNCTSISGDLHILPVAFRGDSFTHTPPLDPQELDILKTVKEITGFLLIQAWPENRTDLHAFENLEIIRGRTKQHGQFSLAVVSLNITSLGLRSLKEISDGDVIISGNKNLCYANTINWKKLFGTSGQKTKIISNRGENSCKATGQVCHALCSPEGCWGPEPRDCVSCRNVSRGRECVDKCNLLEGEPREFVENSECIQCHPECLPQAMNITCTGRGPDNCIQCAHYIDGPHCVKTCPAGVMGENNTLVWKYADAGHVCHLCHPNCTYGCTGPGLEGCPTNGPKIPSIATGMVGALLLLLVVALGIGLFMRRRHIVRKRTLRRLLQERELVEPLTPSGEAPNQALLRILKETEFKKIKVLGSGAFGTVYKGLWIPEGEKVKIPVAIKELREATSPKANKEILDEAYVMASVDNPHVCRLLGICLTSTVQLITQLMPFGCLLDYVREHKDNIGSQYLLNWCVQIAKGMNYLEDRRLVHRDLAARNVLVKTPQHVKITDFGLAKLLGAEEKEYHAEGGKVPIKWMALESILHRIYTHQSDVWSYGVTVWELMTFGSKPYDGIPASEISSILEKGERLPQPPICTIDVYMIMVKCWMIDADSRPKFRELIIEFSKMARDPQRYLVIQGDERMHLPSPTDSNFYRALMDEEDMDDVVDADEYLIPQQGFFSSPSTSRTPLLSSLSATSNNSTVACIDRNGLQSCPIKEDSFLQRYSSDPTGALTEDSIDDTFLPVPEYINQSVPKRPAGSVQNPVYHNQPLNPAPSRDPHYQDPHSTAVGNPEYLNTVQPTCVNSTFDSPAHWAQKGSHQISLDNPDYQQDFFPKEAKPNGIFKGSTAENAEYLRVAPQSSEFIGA
# Sequence of human Raf-1 Proto-Oncogene, serine/threonine Kinase (RAF1), RAF1 (gene 5894) (P04049 whole entry, looked up): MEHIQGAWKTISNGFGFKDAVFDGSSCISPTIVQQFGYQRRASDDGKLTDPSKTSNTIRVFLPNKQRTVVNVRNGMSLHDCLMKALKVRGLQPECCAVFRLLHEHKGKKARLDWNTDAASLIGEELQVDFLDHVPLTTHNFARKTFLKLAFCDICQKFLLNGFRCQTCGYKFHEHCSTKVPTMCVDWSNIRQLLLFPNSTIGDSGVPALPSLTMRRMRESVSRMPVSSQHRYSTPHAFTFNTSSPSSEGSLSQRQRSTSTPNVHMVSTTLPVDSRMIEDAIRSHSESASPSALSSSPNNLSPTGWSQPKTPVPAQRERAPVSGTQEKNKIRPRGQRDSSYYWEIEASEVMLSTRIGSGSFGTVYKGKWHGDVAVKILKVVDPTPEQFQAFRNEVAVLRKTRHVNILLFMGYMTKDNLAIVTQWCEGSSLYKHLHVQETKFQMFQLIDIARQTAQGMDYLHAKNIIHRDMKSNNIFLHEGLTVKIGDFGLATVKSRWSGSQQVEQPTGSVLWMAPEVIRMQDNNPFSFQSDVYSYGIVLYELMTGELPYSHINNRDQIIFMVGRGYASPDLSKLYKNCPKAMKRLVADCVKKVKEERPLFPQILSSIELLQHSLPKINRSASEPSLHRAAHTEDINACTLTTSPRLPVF
# Sequence of human Neonicotinoid receptor (NNR), CHRNA2 (gene 1135) (Q15822 whole entry, looked up): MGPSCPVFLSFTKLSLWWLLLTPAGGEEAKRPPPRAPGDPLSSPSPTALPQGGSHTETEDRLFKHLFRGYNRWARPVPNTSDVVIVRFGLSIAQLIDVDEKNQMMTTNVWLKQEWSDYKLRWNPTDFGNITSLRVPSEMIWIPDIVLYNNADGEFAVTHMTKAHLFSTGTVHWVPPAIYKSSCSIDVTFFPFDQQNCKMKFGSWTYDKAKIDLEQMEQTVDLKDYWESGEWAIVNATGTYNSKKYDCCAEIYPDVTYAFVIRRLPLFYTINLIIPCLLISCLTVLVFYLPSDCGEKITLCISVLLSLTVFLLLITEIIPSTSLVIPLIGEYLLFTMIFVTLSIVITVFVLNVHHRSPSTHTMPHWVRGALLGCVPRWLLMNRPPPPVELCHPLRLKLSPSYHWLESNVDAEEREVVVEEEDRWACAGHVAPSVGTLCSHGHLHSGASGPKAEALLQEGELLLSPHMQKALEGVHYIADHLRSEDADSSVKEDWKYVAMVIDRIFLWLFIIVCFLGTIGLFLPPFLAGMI
smiles,measurement,setting,value
O=c1[nH]c2ccc(S(=O)CCN3CCC(Cc4ccc(F)cc4)CC3)cc2o1 (stereo not drawn),AC50,[1],3.71 µM (active)
same,AC50,[2],5.31 µM (active)
same,AC50,[3],5.31 µM (active)
Cn1c(=O)cc(Oc2ccc(F)cc2F)c2cnc(NCC(C)(C)O)nc21,AC50,[1],17.3 µM (active)
same,outcome,[4],inactive
same,outcome,[5],inactive
CCOC(=O)CCC(=O)OCC,outcome,[1],inactive
same,outcome,[6],inactive
same,AC50,[7],34.7 µM (active)
CCN(Cc1cccc(S(=O)(=O)O)c1)c1ccc(C(=C2C=CC(=[N+](CC)Cc3cccc(S(=O)(=O)O)c3)C=C2)c2ccccc2S(=O)(=O)[O-])cc1,outcome,[8],inactive
same,AC50,[9],12.1 µM (active)
same,outcome,[10],inactive
COc1cccc(-c2ccc(/C=C\CN3CCCCCC3)cc2Cl)c1,AC50,[1],22.6 µM (active)
same,AC50,[11],27.7 µM (active)
same,AC50,[7],11.6 µM (active)
same,AC50,[3],22.6 µM (active)
same,AC50,[12],11.7 µM (active)
CCOC(=O)c1ccc(C2CCC(NC[C@H](O)COc3ccc(O)c(NS(C)(=O)=O)c3)CC2)cc1 (stereo partly drawn),AC50,[1],23.4 µM (active)
same,AC50,[2],15 µM (active)
same,AC50,[11],10.2 µM (active)
NCc1cccc(C2CCN(C(=O)c3ccc(C#Cc4ccccc4F)o3)CC2)c1,AC50,[1],25 µM (active)
same,AC50,[2],11.3 µM (active)
same,AC50,[11],11.2 µM (active)
same,AC50,[7],38 µM (active)
same,AC50,[13],1.72 µM (active)
CCOC(=O)O[C@H](C)OC(=O)c1ccc2c(c1)cc(C(=O)NC1CCN(C(C)C)CC1)n2Cc1cc(-c2ccc(Cl)s2)on1,AC50,[1],5.36 µM (active)
same,outcome,[14],inactive
same,AC50,[13],23.6 µM (active)
Cc1ncc([C@@H](CCCCCCc2ccc3c(n2)NCCC3)CC(=O)O)cn1,outcome,[15],inactive
same,outcome,[16],inactive
same,outcome,[9],inactive
same,AC50,[4],14.9 µM (active)
same,outcome,[6],inactive
same,outcome,[17],inactive
same,outcome,[18],inactive
same,outcome,[5],inactive
same,outcome,[19],inactive
CC(=O)c1ccccc1,outcome,[20],inactive
